FLuc inh – qHTS Assay for Inhibitors of Firefly Luciferase; Luciferin 4-monooxygenase (Photinus pyralis), P08659; purified firefly luciferase, luminescence, 8 min; Potency, µM (series often up to 57.1 µM), most hits filed as inhibitors; 2.2% of 72,000 active; AID 411, 2009; note: nearly all actives have a fitted effect of over 40% in size
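Inhibition of light generation by firefly luciferase from ATP and luciferin was profiled with concentration-response curves per sample, ATP held at 10 uM within the enzyme's linear range. Plates were read by luminescence after an 8-minute ambient incubation.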
Casp1 inh – qHTS Assay for Allosteric/Competitive Inhibitors of Caspase-1 | 0.03% of 75,000 active | P29466 | Potency, µM (titrated, usually from 57.5 µM), usual class: inhibitors | Caspase-1 enzyme, Ac-WEHD-AFC fluorogenic rate | AID 900, 2007
Caspase-7 inhib – qHTS Assay for Allosteric/Competitive Inhibitors of Caspase-7. P55210. recombinant caspase-7, Ac-DEVD-AFC fluorescence rate. Potency, µM (series often up to 57.5 µM), most hits filed as inhibitors. 0.02% of 75,000 active; active = well fitted inhibition curve with a large enough effect in the main read-out, with a control signal flat, not every such curve was filed as active; inconclusive = small, poorly fitted or top-dose-only effect, or a change in a side signal
Tau filament bind – qHTS Assay for Tau Filament Binding. 2% of 71,000 active. Microtubule-associated protein tau (Homo sapiens), P10636. recombinant tau filaments, thioflavin S fluorescence, 15 h; filaments grown with octadecylsulfate alongside compound. Potency, µM (doses to about 57.1 µM). AID 596, 2007;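 note: actives lower thioflavin S fluorescence by blocking filaments or displacing dye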
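Thioflavine S fluorescence (ex 450, em 510 nm) reports filaments formed from 1 uM human tau plus 30 uM ODS over 15 h at 37 C (10 mM HEPES pH 7.4, 100 mM NaCl, 5 mM DTT); compounds displacing dye or blocking filaments lower signal.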
PK Bst – Pyruvate Kinase. purified pyruvate kinase, luminescence ATP production; ribose 5-phosphate activator present at AC10. Potency, µM. 1.2% of 51,000 active. AID 361, 2006; in the data active = potency below about 11 µM; inconclusive = mostly about 12 µM to 25 µM;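 the screen sought inhibitors and activators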
Of the large screens only hits and unclear results are named; the others gave an inactive call. Most compounds without a hit are left out; they make up all but 4% or so of the library. Unless noted, calls come from the whole dose curve; as a rule, active = well fitted curve in the direction sought with a large enough effect; inconclusive = small, poorly fitted or top-dose-only effect, or another doubt; inactive = no such curve, though single readings can be large; an effect the other way counts as inactive or inconclusive.

C/C(=N\O)c1ccc2c3c([nH]c2c1)CCCC3	FLuc inh 16µM (no result: PK Bst)
N=C(N)SCc1nc(-c2ccc(Cl)cc2)no1	none (no result: PK Bst)
COc1ccc(C(=O)Nc2ccc3c(c2)nc2n3CCSC2)cc1	FLuc inh 13µM, Casp1 inh inconclusive, Tau filament bind inconclusive, PK Bst inconclusive
COc1ccccc1NC(=O)c1oc2ccc(C)cc2c1C	FLuc inh 16µM (no result: PK Bst)
c1ccc2nc(-c3nc4ccccc4[nH]3)ccc2c1	FLuc inh 0.79µM, PK Bst 0.54
COc1ccccc1CCn1c(=O)c(CCc2ccccc2)nc2cncnc21	none (no result: PK Bst)
CS(=O)(=O)Nc1cccc(-c2ccc3ncnc(Nc4ccc(F)cc4)c3c2)c1	none (no result: PK Bst)
C(=N\n1cnnc1)/c1ccccn1	none (no result: Casp1 inh, Caspase-7 inhib, Tau filament bind)
CC(C)(C)NC[C@@H](O)COc1ccccc1C1CCCC1	Tau filament bind 13µM (no result: PK Bst)
O=C(Nc1cccc(-c2cn3cccnc3n2)c1)c1ccc2c(c1)OCO2	FLuc inh 15.8µM (no result: PK Bst)
COc1ccc(CNC(=O)[C@H](C)[C@H]2C[C@]2(C)[C@H](NC(=O)OCc2ccccc2)c2ccccc2)cc1OC	none (no result: FLuc inh, PK Bst)
Cc1ccc(C[C@H](Cc2nc3ccccc3[nH]2)c2nc3ccccc3[nH]2)cc1	none (no result: Casp1 inh, Caspase-7 inhib, PK Bst)
O=C(NC1CC1)c1ccc(-c2nc3ccccc3s2)s1	FLuc inh 1.6µM, PK Bst 0.8
CN(C)c1ccc(CNC(=O)[C@@]2(C)C=C[C@@H](Cc3ccccc3)N2C)cc1	none (no result: FLuc inh, PK Bst)
COc1cc(OC)c(C2N(c3ccc(Cl)cc3)C(=O)C3CCCN32)cc1OC (centres undefined)	Tau filament bind 20µM (no result: PK Bst)
N#CCCn1c(=O)c(-c2ccc(Cl)cc2)nc2cnc(OCc3ccccc3)nc21	none (no result: PK Bst)
C=CCOC(=O)c1sc(N2C(=O)c3oc4ccccc4c(=O)c3C2c2ccco2)nc1C (centres undefined)	Tau filament bind 10µM (no result: PK Bst)
Cc1ncsc1C(=O)Nc1nc2c(s1)CC(C)CC2 (centres undefined)	FLuc inh 10µM, PK Bst 10
COc1ccc(OC)c(Nc2cc(C(=O)NCCCN3CCOCC3)c3ccccc3n2)c1	Tau filament bind 10µM
Cc1nc2cnc(N3CCNCC3)nc2n(Cc2cccs2)c1=O	none (no result: PK Bst)
Cc1ccc2nsnc2c1S(=O)(=O)N1CCN(Cc2ccc3c(c2)OCO3)CC1	Tau filament bind 16µM (no result: PK Bst)
CC(=O)C1=C(C)NC(SCC(=O)c2cc(Cl)ccc2Cl)=C(C#N)C1c1ccco1 (centres undefined)	Caspase-7 inhib inconclusive (no result: Casp1 inh, PK Bst)
Cc1ccc(S(=O)(=O)OC2CCN(C)CC2)cc1	none (no result: PK Bst)
COC(=O)NC(c1cccc(C)c1)C(C(C)=O)C(=O)OC (centres undefined)	none (no result: FLuc inh, Tau filament bind, PK Bst)
O=C(Nc1ccc2c(c1)OCO2)C1CCN(S(=O)(=O)c2cccs2)CC1	Tau filament bind 12.6µM
Oc1ccc(C=Nc2ccc3ncccc3c2)c(O)c1	none (no result: Casp1 inh, Caspase-7 inhib, Tau filament bind)
O=C(O)c1ccc2[nH]c3c(c2c1)CSCC3	none
CN1CCN(c2ncc3nc(-c4ccc(Cl)cc4)c(=O)n(C)c3n2)CC1	Caspase-7 inhib inconclusive, Tau filament bind 3.16µM (no result: Casp1 inh, PK Bst)
Cc1ccn2cc(C(=O)Nc3ccccc3N3CCOCC3)nc2c1	FLuc inh inconclusive (no result: PK Bst)
COc1ccc(-n2c(=O)c(-c3cccc(C#N)c3)nc3cnc(N4CCNCC4)nc32)cc1	Casp1 inh inconclusive (no result: PK Bst)
O=C(Nc1ccc2c(c1)OCO2)C1Cc2ccccc2CN1S(=O)(=O)c1cccs1 (centres undefined)	Tau filament bind 25.1µM
CN1CC[C@@]2(CCCN(S(=O)(=O)c3ccccc3)C2)C1	none (no result: PK Bst)
O=C(Nc1ccc2c(c1)OCO2)C1CCCN(c2nc3ccccc3s2)C1 (centres undefined)	Casp1 inh inconclusive, Tau filament bind 12.6µM
O=C1SC(c2ccccc2)=N/C1=C/c1ccco1	Tau filament bind 25.1µM
O=C(Nc1cccc(Oc2ccc3c(c2)C(=O)NC3=O)c1)c1ccco1	Tau filament bind 25µM, PK Bst inconclusive
COc1ccc(-c2noc(CCC(=O)Nc3cc(Cl)c(OC)cc3OC)n2)cc1	FLuc inh 16µM
CCOC(=O)Cc1cc(=O)n(-c2nc3ccccc3s2)[nH]1	Tau filament bind inconclusive
Cc1cccc(-n2c(=O)[nH]c3c(C(N)=O)nc(C(C)C)nc32)c1	Tau filament bind 15.8µM
CC(C)(C)c1cc(C(c2cccnc2)N2CCN(CCO)CC2)cc(C(C)(C)C)c1O (centres undefined)	none
COc1ccc(-c2nc(C(N)=O)c3[nH]c(=O)n(-c4cccc(Cl)c4)c3n2)cc1OC	none
O=C(c1cc2nc(-c3ccco3)cc(C(F)(F)F)n2n1)N1CCCCCC1	Caspase-7 inhib inconclusive, Tau filament bind 13µM (no result: Casp1 inh, PK Bst)
Cc1ccsc1/C=C/C1=NCCCN1C	none (no result: FLuc inh, Tau filament bind, PK Bst)

Screening data (PubChem BioAssay)
